This is part of a sample that, as a whole, favours compounds with a hit. Of some 79,000 tested, about 15% had one in any assay. Rule as the data show it: active = growth inhibition above about 70%; inactive = the rest.
Key:
[1] = NCI Yeast Anticancer Drug Screen. Data for the rad50 strain (AID 155);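 also: 0% = growth of vehicle-only cultures of the same strain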; conditions: S. cerevisiae rad50 strain growth inhibition; at 50.0 µM; active compounds read high
Procedure, shortened: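 Compounds were tested on a yeast strain with an engineered DNA damage repair alteration; the reported value is growth inhibition normalised to vehicle treatment.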

[2] = NCI Yeast Anticancer Drug Screen. Data for the mec2-1 strain (AID 157); conditions: S. cerevisiae mec2-1 strain, at 50.0 µM, active compounds read high
Procedure, shortened: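 Growth inhibition is read against vehicle-treated controls after compound exposure of the mec2-1 yeast strain, which is defective in DNA damage repair or cell cycle control.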

[3] = NCI Yeast Anticancer Drug Screen. Data for the sgs1 mgt1 strain (AID 161);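 also: 0% = growth of cultures given vehicle only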; conditions: S. cerevisiae sgs1 mgt1 strain, at 50.0 µM, active compounds read high
Procedure, shortened: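 Compounds are added to genetically altered yeast, and growth is compared with cultures given vehicle alone to give percent inhibition.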

[4] = NCI Yeast Anticancer Drug Screen. Data for the cln2 rad14 strain (AID 165);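 also: 0% = growth equal to vehicle treated cultures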; conditions: S. cerevisiae cln2 rad14 strain, at 50.0 µM, active compounds read high
Procedure, shortened: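 Growth inhibition, relative to vehicle-treated controls, is the read-out. The test organism is a yeast strain with defined genetic alterations, cln2 rad14.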

[5] = NCI Yeast Anticancer Drug Screen. Data for the bub3 strain (AID 167); conditions: S. cerevisiae bub3 mutant strain, at 50.0 µM, active compounds read high
Procedure, shortened: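 Growth of a checkpoint-deficient yeast mutant is measured after compound exposure. Values represent inhibition relative to vehicle.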

[6] = NCI Yeast Anticancer Drug Screen. Data for the mlh1 rad18 strain (AID 175); conditions: S. cerevisiae mlh1 rad18 strain growth inhibition; at 50.0 µM; active compounds read high
Procedure, shortened: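 Cells of a genetically altered yeast strain, deficient in DNA damage repair, were treated with compound. Their growth was then compared with that of vehicle-treated cultures to give inhibition.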

Measured: growth inhibition

COC(=O)c1cc(CN(C)C)c(O)c(CN(C)C)c1
inactive: [1] -20.3% | [2] -10.8% | [3] -34% | [4] -3.7% | [5] 2% | [6] -29%

CCOC(=O)c1cc2c(C(=O)c3ccc([N+](=O)[O-])cc3)c(C(C)=O)ccc2[nH]1
inactive: [1] 3.15% | [2] -0.45% | [3] -1.2% | [4] -3.55% | [5] 19% | [6] -45.6%

O=C1C(=O)c2ccc3c(c2-c2cc4c(cc21)OCO4)OCO3
inactive: [1] -5.55% | [2] -17.1% | [3] -14.9% | [4] -5.55% | [5] -27.5% | [6] 18%

O=C1OC2C(O1)C1(c3ccccc3)OC2(c2ccccc2)c2ccccc21 (stereo not given)
inactive: [1] -5.9% | [2] 19.2% | [3] 13.5% | [4] -57.2% | [5] 4.85% | [6] 45.1%

COc1ccc(C(=CC2=CC(=O)C3=C(CCCC3)C2=O)c2ccc(OC)cc2)cc1
inactive: [1] 19.8% | [2] -4.25% | [3] -4.6% | [4] -3.7% | [5] 0.55% | [6] 7.2%

CCCCCCCCCCCCCCCCCC(=O)NC(=O)Nc1ccc(C)cc1
inactive: [1] -3.9% | [2] 17.6% | [3] -10.1% | [4] -17% | [5] -9.65% | [6] 11.2%

CC1CN(C(c2ccccc2)c2ccccc2)CCN1CCO (stereo not given)
inactive: [1] -3.75% | [2] 20.6% | [3] 12.3% | [4] -65.2% | [5] 4.85% | [6] 25.4%

COc1ccc(C(O)c2ccc(OC)cc2)cc1
inactive: [1] -10.8% | [2] -16.6% | [3] -23.9% | [4] 10.1% | [5] -22.3% | [6] -7.6%

Oc1ccc(C2SCc3nc4ccccc4n32)cc1 (stereo not given)
inactive: [1] -7.85% | [2] -17.9% | [3] -35.9% | [4] -7.3% | [5] -45.1% | [6] -25.1%

CC(SC(=S)N1CCOCC1)C(=O)O (stereo not given)
inactive: [1] 2.65% | [2] -6.8% | [3] -1.6% | [4] -4.8% | [5] -6.05% | [6] -7.6%

CCCCC(CC)C(O)CC(C)=O (stereo not given)
inactive: [1] 39.1% | [2] 16.9% | [3] 25% | [4] -8.75% | [5] 14.2% | [6] 21.1%

C/C(=N/NC(N)=S)c1c[nH]c(=O)[nH]c1=O
inactive: [1] -3% | [2] -16.6% | [3] -4.45% | [4] -9.6% | [5] -5.95% | [6] -7.35%

COC(=N)/C(C#N)=N/C1OCC(O)C(O)C1O (stereo not given)
inactive: [1] 5.65% | [2] -21.1% | [3] 2.15% | [4] -31.6% | [5] 0.35% | [6] 0.45%

OCc1c(CO)c(Br)c2ccccc2c1Br
inactive: [1] 11.8% | [2] 3.75% | [3] 35% | [4] -6.45% | [5] 4.9% | [6] -6.2%

NC(=O)c1ncc[nH]c1=O
inactive: [1] -0.65% | [2] 5.35% | [3] -12.6% | [4] 1.7% | [5] 4.2% | [6] -9.15%

CCCCN(c1ccccn1)S(=O)(=O)c1ccccc1
inactive: [1] -2.3% | [2] 19.8% | [3] 19.3% | [4] 7.6% | [5] -3.55% | [6] 5.75%

CSc1nc(-c2ccccc2)c(C(=O)NC(C)CN2CCCCC2)s1 (stereo not given)
inactive: [1] 13.5% | [2] 5.15% | [3] 7.45% | [4] 11% | [5] -3.2% | [6] 11.1%

COc1ccc(-c2cc(=O)cc(C(N)=O)o2)cc1
inactive: [1] -1.1% | [2] -1% | [3] 4.6% | [4] -13.8% | [5] 11.2% | [6] 17.2%

O=c1ccn2cnc3c(ncn3C3OC(CO)C(O)C3O)c2n1 (stereo not given)
inactive: [1] 4.8% | [2] 9% | [3] 10.2% | [4] 7.2% | [5] -10.9% | [6] 9.85%

CSC(SC)=C(C(=O)c1ccc(Cl)cc1)n1c(=O)sc2cc(Br)ccc21
inactive: [1] -19% | [2] 2.45% | [3] 6.25% | [4] 0.25% | [5] 12.8% | [6] -20.4%

CC(=O)/C(=C\c1ccc([N+](=O)[O-])cc1)C(=O)CCN(C)C
inactive: [1] 5.25% | [2] 28.1% | [3] 34.9% | [4] -5.3% | [5] 13.4% | [6] -41.2%

CCOC(=O)CCC[Si](CC)(CC)CC
inactive: [1] 13.9% | [2] 12.3% | [3] 1.5% | [4] -22.1% | [5] -15% | [6] 5.9%

Nc1c(O)cccc1C(=O)O
inactive: [1] -16.2% | [2] -9.9% | [3] -4.45% | [4] 3.95% | [5] 5.1% | [6] -28.7%

Cc1ccc(NC(=O)CCC(CC(=O)C(C)(C)C)=NNC(=O)C(=O)NN)cc1C
inactive: [1] -25.8% | [2] -19.3% | [3] -19.4% | [4] -23.5% | [5] -7.4% | [6] -22.2%

CCOC(=O)C(C)Sc1ncnc2nc[nH]c12 (stereo not given)
inactive: [1] -12.8% | [2] 4.4% | [3] -3.15% | [4] 20.9% | [5] 18% | [6] -0.9%

COC(=O)C(C)(N)Cc1ccc(O)c(C)c1 (stereo not given)
inactive: [1] 3.6% | [2] 10.8% | [3] 0.5% | [4] -10.3% | [5] -4.05% | [6] -9.9%

CC(=O)N/C(=C\c1ccccc1)C(N)=O
inactive: [1] 9.9% | [2] 12.9% | [3] 1.2% | [4] 0.6% | [5] 36% | [6] 1.55%

C=CC(=O)NC1CCCCC1
inactive: [1] -8.9% | [2] -10.9% | [3] -19.8% | [4] -8.9% | [5] -6.8% | [6] -22.4%

OCCCNCc1ccccc1
inactive: [1] -36.8% | [2] -23.4% | [3] -20.1% | [4] -32.4% | [5] -32.9% | [6] -21.1%

C[N+]1(C)C2CCC1CC(OC(=O)C(O)c1ccccc1)C2 (stereo not given)
inactive: [1] -6.8% | [2] -54.4% | [3] -5.1% | [4] -4.85% | [5] -13.8% | [6] -4.8%

C=C1CC/C=C(\C)CCC2C1CC2(C)C (stereo not given)
inactive: [1] -5.1% | [2] -17.1% | [3] 1.9% | [4] 12.2% | [5] 21.1% | [6] 10.9%

CCc1cc2c(cc1C(=O)/C=C\c1cccc3ccccc13)C(C)(C)CCC2(C)C
inactive: [1] 13.1% | [2] -5.35% | [3] 8.15% | [4] -20.1% | [5] -3.5% | [6] 15%

O=[N+]([O-])c1cccc(S(=O)(=O)SSS(=O)(=O)c2cccc([N+](=O)[O-])c2)c1
inactive: [1] 16.6% | [2] 18.1% | [3] 55.9% | [4] 20.8% | [5] 5.75% | [6] 28.2%

O=C(CC(=O)C1CCOC1=O)C(=O)Nc1cccc(Cl)c1 (stereo not given)
inactive: [1] -13.8% | [2] -8.55% | [3] 5.5% | [4] -10.7% | [5] -12% | [6] 21.4%

Cc1cc(C(C)(C)C)cc(Cc2cc(C(C)(C)C)cc(Cc3cc(C(C)(C)C)cc(C)c3O)c2O)c1O
inactive: [1] -25.8% | [2] -4.75% | [3] -43.3% | [4] -13.3% | [5] -0.6% | [6] -24%

CC(=O)OCC1OC(n2c(C)c(N=Nc3ccc(Cl)cc3)c(C)c(C#N)c2=S)C(OC(C)=O)C(OC(C)=O)C1OC(C)=O (stereo not given)
inactive: [1] 4.65% | [2] -0.75% | [3] 25.1% | [4] 11.9% | [5] 7.55% | [6] 18.8%

CCCCCCC(O)CCCCCCCCCCC(=O)OC (stereo not given)
inactive: [1] 33.1% | [2] 4.5% | [3] 20.6% | [4] -26.4% | [5] 12.8% | [6] 33.8%

FC(F)(F)c1cccc(CSCc2c(CSCc3cccc(C(F)(F)F)c3)c(CSCc3cccc(C(F)(F)F)c3)c(CSCc3cccc(C(F)(F)F)c3)c(CSCc3cccc(C(F)(F)F)c3)c2CSCc2cccc(C(F)(F)F)c2)c1
inactive: [1] -12.7% | [2] -2.5% | [3] -6.35% | [4] 12.2% | [5] -7.65% | [6] 7.45%

COc1cc(C2c3cc4c(cc3OC(NCCc3ccccc3)C2C)OCO4)cc(OC)c1OC (stereo not given)
inactive: [1] -15.8% | [2] -41.4% | [3] -0.3% | [4] -25.4% | [5] 0.6% | [6] 11.4%

CCOC(=O)C1=NN(c2ccc(C)cc2)C2=CC(C)=NN(C)C(=S)N21
inactive: [1] -18.1% | [2] -7.3% | [3] -21.8% | [4] -13.6% | [5] 7.1% | [6] -49.3%
